These results are taken from publication PMC5540273 (PLoS ONE, 2017).

Some test systems named below: ACVR2A; ACVR2B; ACVRL1; ADCK4; AKT1; AKT2; AKT3; ALK; ANKK1; AURKA; AURKB; AURKC; AXL.
Conditions in all cases: concentration: 1 μM, replicates: in singlicate, n = 1
The next assay has as its system T1, ADCK3.
T1 construct: gene CABC1

The next assay has as its system T2, AMPK-alpha1.
T2 construct: gene PRKAA1

The subject of the next assay is T3, AMPK-alpha2.
T3 construct: gene PRKAA2

The subject of a further assay is T4, ARK5.
T4 construct: gene NUAK1

The next assay has as its system T5, ASK1.
T5 construct: gene MAP3K5

The next assay concerns T6, ASK2.
T6 construct: gene MAP3K6

The next assay relates to T7, BIKE.
T7 construct: gene BMP2K

SMILES strings stand for the structures. Values joined by “and” are separate entries in the source; they are usually repeats but may differ in a detail not shown here. Identical values can stand only once. Like-named read-outs stand apart in the source and are kept apart here.
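Further: KINOMEscan kinase panel screen.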

For `Cc1ccc(C(=O)NCC(N)=O)cc1-n1c(C)cc(OCc2ccc(F)cc2F)c(Br)c1=O`, the “%Inh” value with ACVR2A is 0%; with ACVR2B, 4%; with ACVRL1, 28%; in the assay on ADCK3, 27%; in the assay on ADCK4, 2%; in the assay on AKT1, 29%. In addition, the “%Inh” value was 19% in the assay with AKT2; 0% in the assay on AKT3; 0% in the assay on ALK; 30% with AMPK-alpha1; 11% in the assay with AMPK-alpha2; 0% in the assay on ANKK1. For the same compound, the “%Inh” value in the assay with ARK5 was determined as 0%; in the assay with ASK1, 12%; with ASK2 it was 0%; in the assay with AURKA it was 0%; with AURKB, 0%; with AURKC, 8%. Besides, the “%Inh” value was found to be 11% with AXL and 7% in the assay with BIKE.
Turning to `CC(C)(CN)c1nc(-c2ccc(Cl)c(O)c2)c(-c2ccncc2)[nH]1.O=C(O)C(F)(F)F` [SB-477794], the “%Inh” value is 1% and 25% in the assay on ACVR2A (1 µM); 91.9% and 91% in the assay on ACVR2B (1 µM); 61% and 67% in the assay with ACVRL1 (1 µM); 7% and 17% in the assay on ADCK3 (1 µM); 54% and 35% in the assay on ADCK4 (1 µM); 5% and 25% with AKT1 (1 µM). Moreover, the “%Inh” value is 21% and 8% in the assay on AKT2 (1 µM); 34% and 100% in the assay with AKT3 (1 µM); 34% and 16% in the assay on ALK (1 µM); 0% in the assay on AMPK-alpha1; 15% and 13% in the assay on AMPK-alpha2 (1 µM); 0% and 1% with ANKK1 (1 µM). The “%Inh” value was 19% and 0% with ARK5 (1 µM); 19% and 0% in the assay with ASK1 (1 µM); 1% and 3% in the assay with ASK2 (1 µM); 8% and 0% in the assay on AURKA (1 µM); 31% and 15% in the assay on AURKB (1 µM); 0% and 30% with AURKC (1 µM). The “%Inh” value in the assay on AXL (1 µM) was 5% and 13%; in the assay on BIKE (1 µM), 0% and 21%.
Take `COCCNC(=O)c1ccc(-c2cc(C(=O)NC3CC3)cc(F)c2C)cc1` [GW868318]: the “%Inh” value with ACVR2A is given as 12%; in the assay on ACVR2B, 0%; in the assay with ACVRL1, 9%; with ADCK3, 14%; with ADCK4, 0%; with AKT1, 0%. In addition, the “%Inh” value with AKT2 is given as 15%; in the assay with AKT3, 26%; in the assay with ALK, 51%; with AMPK-alpha1, 20%; in the assay with AMPK-alpha2 it was 0%; in the assay on ANKK1 it was 11%. The “%Inh” value was 0% in the assay on ARK5; 5% in the assay on ASK1; 26% in the assay with ASK2; 27% in the assay on AURKA; 33% with AURKB; 0% in the assay on AURKC. For the same compound, the “%Inh” value is reported as 0% in the assay on AXL and 7% in the assay with BIKE.
For `Cc1cccc(Cn2ccn3c(=O)cc(N4CCOCC4)nc23)c1` [GSK2297542], the “%Inh” value in the assay with ACVR2A is given as 0%; in the assay with ACVR2B, 4%; in the assay with ACVRL1 it was 6%; in the assay on ADCK3, 27%; with ADCK4, 44%; in the assay with AKT1, 0%. Also, the “%Inh” value in the assay with AKT2 is given as 4%; in the assay on AKT3 it was 0%; in the assay on ALK it was 36%; in the assay on AMPK-alpha1, 1%; in the assay on AMPK-alpha2 it was 12%; in the assay with ANKK1, 19%. Also, the “%Inh” value in the assay with ARK5 is given as 12%; with ASK1, 0%; with ASK2, 6%; with AURKA, 15%; in the assay on AURKB it was 0%; with AURKC, 18%. Also, the “%Inh” value is 5% in the assay with AXL and 15% in the assay on BIKE.
Take `CSc1ccc(-c2cc3ncnc(SCC(=O)O)c3s2)cc1`: the “%Inh” value in the assay with ACVR2A, with ACVR2B, with ACVRL1, in the assay with ADCK3, with ADCK4 and in the assay with AKT1 was 0% in each case. In addition, the “%Inh” value in the assay with AKT2 was found to be 0%; in the assay with AKT3, 0%; with ALK, 0%; in the assay on AMPK-alpha1, 14%; in the assay with AMPK-alpha2, 5%; with ANKK1, 0%. Besides, the “%Inh” value in the assay with ARK5 was found to be 0%; in the assay with ASK1, 0%; in the assay on ASK2 it was 0%; in the assay on AURKA it was 0%; with AURKB it was 78%; in the assay on AURKC it was 12%. The results for the “%Inh” value with AXL and with BIKE were 5% and 12%, respectively.
Regarding `NCCNS(=O)(=O)c1ccc(-c2ccnc3[nH]ccc23)cc1` [GSK977617], the “%Inh” value is 0% with ACVR2A; 2% and 0% with ACVR2B (1 µM); 0% in the assay with ACVRL1; 0% and 6% in the assay with ADCK3 (1 µM); 32% and 21% in the assay with ADCK4 (1 µM); 77% and 66% in the assay with AKT1 (1 µM). Further, the “%Inh” value with AKT2 (1 µM) was 15% and 10%; in the assay with AKT3 (1 µM), 88% and 83%; with ALK (1 µM), 60% and 36%; in the assay on AMPK-alpha1 (1 µM), 50% and 38%; in the assay with AMPK-alpha2 (1 µM), 60% and 31%; in the assay with ANKK1 it was 0%. Further, the “%Inh” value is 45% and 17% in the assay with ARK5 (1 µM); 30% and 5% in the assay with ASK1 (1 µM); 21% and 18% in the assay with ASK2 (1 µM); 51% and 39% in the assay with AURKA (1 µM); 71% and 67% with AURKB (1 µM); 92.4% and 84% in the assay on AURKC (1 µM). Besides, the “%Inh” value was 93% and 87% in the assay with AXL (1 µM); 97.4% and 93.3% in the assay on BIKE (1 µM).
On to `COc1cc(Nc2nccc(N3CCC(NC(=O)c4cccc(NC(C)=O)c4)C3)n2)cc(OC)c1OC` (stereo not shown) [GSK1379754], for which the “%Inh” value in the assay with ACVR2A stood at 17%; in the assay on ACVR2B, 18%; with ACVRL1 it was 0%; in the assay with ADCK3, 10%; in the assay on ADCK4, 36%; in the assay with AKT1, 0%. Besides, the “%Inh” value in the assay with AKT2 was determined as 0%; in the assay on AKT3 it was 0%; in the assay on ALK, 29%; in the assay with AMPK-alpha1, 8%; with AMPK-alpha2 it was 12%; in the assay with ANKK1 it was 34%. In addition, the “%Inh” value in the assay with ARK5 was 31%; in the assay on ASK1 it was 0%; with ASK2 it was 0%; in the assay with AURKA, 97.6%; with AURKB, 0%; with AURKC, 88%. For the same compound, the figures for the “%Inh” value in the assay with AXL and with BIKE were 36% and 86%, respectively.
Regarding `O=C(NCCCN1CCOCC1)c1cccc(Nc2nccc(Nc3ccc(Oc4ccccc4)cc3)n2)c1` [GW663929], the “%Inh” value is recorded as 0% in the assay on ACVR2A; 5% with ACVR2B; 0% in the assay on ACVRL1; 15% in the assay with ADCK3; 36% in the assay on ADCK4; 0% in the assay with AKT1. Besides, the “%Inh” value in the assay on AKT2 came to 11%; in the assay on AKT3 it was 0%; in the assay with ALK, 7%; in the assay on AMPK-alpha1 it was 0%; in the assay with AMPK-alpha2 it was 0%; in the assay on ANKK1 it was 20%. For the same compound, the “%Inh” value stood at 29% in the assay on ARK5; 3% in the assay on ASK1; 0% with ASK2; 36% in the assay with AURKA; 11% with AURKB; 14% in the assay on AURKC. Further, the “%Inh” value is listed as 11% in the assay on AXL and 27% in the assay on BIKE.
